Experimental data as given in PubChem BioAssay (NCI).
Compounds without any hit were thinned out: in the full panel of roughly 83,000, 20% have a hit.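 Single-concentration screen, 48 h exposure, 96-well plates. Endpoint: percent growth. Below 10 = active.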 Active and inactive are the calls of the source.

How the values were obtained:
Test in all cases: NCI-60 one-dose screen, 48 h (100 = growth as untreated, 0 = no growth, -100 = all killed)
Settings in all cases: 10 µM unless noted
[1] = system: NCI-H23 lung
[2] = system: NCI-H226 lung
[3] = system: NCI-H322M lung
[4] = system: HOP-62 NSCLC
[5] = system: NCI-H460 lung
[6] = system: HOP-92 NSCLC
[7] = system: NCI-H522 lung
[8] = system: A549/ATCC NSCLC
[9] = system: 786-0 renal
[10] = system: COLO 205 colon

Measured: growth

O=C(CSc1nccc(Nc2ccc(S(=O)(=O)Nc3nccs3)cc2)n1)c1ccc(F)cc1
inactive: [1] 97.6% | [2] 102% | [3] 106% | [4] 106% | [5] 106% | [6] 106% | [7] 88.6% | [8] 104% | [9] 103% | [10] 108%

COc1ccc(NC(=O)CSc2nc(C)c(C(C)=O)n2-c2ccc(Cl)cc2)cc1
inactive: [1] 90.6% | [2] 86.6% | [3] 100% | [4] 88.5% | [5] 102% | [6] 106% | [7] 78.1% | [8] 97.1% | [9] 106% | [10] 102%

C[C@H]1[C@H]2[C@H]3CC[C@@H]4[C@@]5(C)C/C(=C/c6ccco6)C(=O)C(C)(C)[C@@H]5CC[C@@]4(C)[C@]3(C)CC[C@]23CO[C@]1(C)[C@@H](C(=O)/C=C\c1ccco1)C3
active: [10] -6.84%
inactive: [1] 99.6% | [2] 99.6% | [3] 98.4% | [4] 106% | [5] 107% | [6] 87.1% | [7] 85.7% | [8] 88.3% | [9] 104%

CNC(=O)CCN1CCN(CC/C=C2\c3ccccc3Sc3ccc(Cl)cc32)CC1
inactive: [1] 91% | [2] 121% | [3] 74.8% | [4] 102% | [5] 92.6% | [7] 85% | [9] 75.9% | [10] 85.8%
active: [6] -4.86% | [8] -27.4%

CCN1CCN(c2cc(C)nc(NCc3cc(Nc4ccnc5cc(Cl)ccc45)ccc3F)n2)CC1
inactive: [1] 56% | [2] 83.7% | [3] 90.2% | [4] 52.3% | [5] 61.8% | [6] 62.9% | [7] 106% | [8] 74.6% | [9] 85%
active: [10] -86.2%

Cc1ccc(C(=O)CSc2nc(-c3ccc(Br)cc3)c(C#N)c(=O)[nH]2)cc1
inactive: [1] 92.6% | [2] 101% | [3] 100% | [4] 89.1% | [5] 102% | [6] 92.2% | [7] 90% | [8] 101% | [9] 98.7% | [10] 102%

c1c[nH]c(CNC2CCCCC2)c1
inactive: [1] 97.7% | [2] 102% | [3] 104% | [4] 103% | [5] 105% | [6] 72.9% | [7] 109% | [8] 103% | [9] 112% | [10] 115%

O=C(O)c1ccc2c(c1)CCC2
inactive: [1] 108% | [2] 104% | [3] 106% | [4] 114% | [5] 115% | [6] 117% | [7] 104% | [8] 104% | [9] 105% | [10] 104%

COc1cccc(-c2nn(-c3ccccc3)cc2-c2ccnc(NCCCNC(=O)Nc3ccc(Cl)c(Cl)c3)c2)c1
inactive: [1] 15.1% | [2] 47.9% | [3] 24.3% | [5] 18.5%
active: [4] -5.99% | [6] -11.7% | [7] -37% | [8] 7.3% | [9] -38.7% | [10] -44.7%

NC(N)=Nc1nc2ccccc2n2c1nc1ccccc12
inactive: [1] 36.3% | [2] 56.7% | [3] 43.7% | [4] 40.4% | [6] 56.6% | [7] 16.1% | [8] 17.7% | [9] 33.5% | [10] 30.3%
active: [5] 8.12%

Nc1n[nH]c(-c2cc(Cl)ccc2O)c1-c1ccccc1
inactive: [1] 71.4% | [2] 70.5% | [3] 82.9% | [4] 83.6% | [5] 102% | [6] 73.1% | [7] 81.8% | [8] 82.3% | [9] 92.7% | [10] 101%

CC1CC2Oc3ccc(Cl)cc3C(=O)N2O1 (stereo not given)
inactive: [1] 99.5% | [2] 99.3% | [3] 126% | [4] 101% | [5] 108% | [6] 86.4% | [7] 108% | [8] 98% | [9] 104% | [10] 108%

Cc1cccc(-c2nc(N(C)c3ccc4ncsc4c3)c3ccccc3n2)n1
inactive: [1] 78.2% | [2] 84% | [3] 100% | [4] 69.7% | [5] 70.7% | [6] 91.8% | [7] 30.4% | [8] 48.5% | [9] 94% | [10] 57.3%

COc1cc2c(cc1-c1c(C)noc1C)ncc1nc(C3CCCCC3)n(C3CCC(OC(F)F)CC3)c12 (stereo not given)
active: [6] 1.82% | [7] -12.2% | [10] 1.16%
inactive: [1] 40.8% | [2] 62.2% | [3] 54.7% | [4] 38.3% | [5] 37.3% | [8] 25.3% | [9] 41.4%

COc1cc(C(=O)/C=C/c2c(-c3ccc(F)cc3)nc3sc(C)cn23)cc(OC)c1OC
inactive: [1] 28.9% | [2] 58.5% | [3] 52% | [4] 79% | [5] 28.7% | [6] 23.4% | [7] 93.4% | [8] 45.4% | [9] 40.8% | [10] 52%

COc1ccc(-c2csc(C3=C(O)CN(C(C)C)C3=N)n2)cc1OC
inactive: [1] 101% | [2] 84.4% | [3] 91.6% | [4] 87% | [5] 120% | [6] 43% | [7] 89.1% | [8] 88.7% | [9] 89.7% | [10] 128%

N/C(=N\c1nc2ccccc2s1)NC(=O)Nc1cccc(Cl)c1
inactive: [1] 59.4% | [2] 55.3% | [3] 53.3% | [4] 36.8% | [5] 15.1% | [6] 51.6% | [7] 17.1% | [8] 40.4% | [9] 34.8% | [10] 26.2%

COc1ccc(NC(=O)CSc2nnc(-c3cc(-c4ccc(S(N)(=O)=O)cc4)nc4ccccc34)n2-c2ccccc2)cc1
inactive: [1] 102% | [2] 77.5% | [3] 93.8% | [4] 85.7% | [5] 91% | [6] 62.2% | [7] 78% | [8] 90.9% | [9] 88.4% | [10] 95.5%

Cc1ccc(C(=NN=C(N)N)c2ccc(C)cc2)cc1
inactive: [2] 12.3% | [3] 30.5% | [4] 13.1% | [8] 11.1%
active: [1] -14.5% | [5] 2.86% | [6] -0.938% | [7] -13.8% | [9] -25% | [10] -83.2%

N=c1sc(Cc2ccc(Cl)cc2)cn1CC(=O)c1ccc(F)cc1
inactive: [1] 82.4% | [2] 83% | [3] 76.4% | [4] 102% | [5] 33.7% | [6] 109% | [7] 63.5% | [8] 66.7% | [9] 86.5% | [10] 145%

COc1ccc2c(c1)[nH]c(=O)c1c3cccnc3cn21
inactive: [1] 36.6% | [2] 66.3% | [3] 85.8% | [4] 38.4% | [6] 73.5% | [7] 12% | [8] 13% | [9] 25.7%
active: [5] 1.71% | [10] -45.4%

COc1ccc(-c2ccc3c(c2)sc2nc(-c4ccc(F)cc4)cn23)cc1
active: [10] 1.69%
inactive: [1] 81.1% | [2] 80.8% | [3] 67.7% | [4] 66.3% | [5] 15.4% | [6] 65.8% | [7] 66.1% | [8] 30% | [9] 76.2%

NC(=O)c1ccc[n+](Cc2ccc(Cl)cc2Cl)c1
inactive: [1] 102% | [2] 99.3% | [3] 104% | [4] 88.3% | [5] 102% | [6] 96% | [7] 79.4% | [8] 70.1% | [9] 94.7% | [10] 111%

CCCc1cc2c(=O)c(C(=O)OC)c[nH]c2cc1N(CC)CC
inactive: [1] 102% | [2] 81.7% | [3] 84.2% | [4] 90% | [5] 102% | [6] 111% | [7] 73.7% | [9] 101% | [10] 119%
active: [8] -20%

CC1=C([Se]CC(OC(=O)CC[Se]c2ccccc2)C(=O)NCCCCCC(=O)OCc2ccccc2)C(=O)c2ccccc2C1=O (stereo not given)
active: [3] 2.53% | [4] -15.1% | [6] -5.98%
inactive: [1] 10% | [2] 46% | [5] 21.6% | [7] 52.7% | [8] 11.9% | [9] 58.2% | [10] 105%

NC1=NCc2nc3ccccc3c(=O)n2C1
inactive: [1] 96.6% | [2] 94.9% | [3] 110% | [4] 98.4% | [5] 111% | [6] 67.5% | [7] 91.6% | [8] 93.9% | [9] 97.6% | [10] 124%

N#Cc1c(-c2cccc(Cl)c2)cc(-c2cccc(Cl)c2)[nH]c1=O
inactive: [1] 79.8% | [2] 94% | [3] 87.2% | [4] 71.3% | [5] 77.1% | [6] 44% | [7] 64.4% | [8] 61.9% | [9] 87.6% | [10] 108%
